Only some compounds are listed: those with a hit (about 3.3% of all), similar ones and a draw of the others.
esBAF inh: Bmi1 luciferase reporter increase in mESCs, primary screen, esBAF inhibitor project, mouse ES cells, Bmi1 luciferase knock-in, single point. 24 h; 100% = twice the neutral-well signal. reporter increase, % at 12.5 µM. 350,000 compounds, 2% hits; in the data active means activation above about 40%;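 further: 0% = median of the plate's neutral control wells and 100% = double that signal; a rise in the Bmi1 reporter signal indicates esBAF inhibition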
Statin myotox sup: suppressors of statin myotoxicity in C2C12 myotubes, primary screen, cell-based, single point, plate reader; rescue of ATP level, % at 7.49 µM; 330,000 compounds, 0.78% hits; C2C12 myotubes + simvastatin, ATP luminescence, 48 h; scaled: DMSO 0, geranylgeraniol control 100;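 active means mean ATP rescue above about 67%, or every replicate alone reaching that limit, limit read from the data, passing the limit was not always enough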;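 further: myotubes were challenged with 10 µM simvastatin during compound exposure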
GAA850 FXN act: FXN promoter activators, primary screen, cell-based, luciferase luminescence, HEK293 lucGAA850 | AID 540364, 2011 | activation, % at 6 µM | 360,000 compounds, 0.56% hits | HEK293 lucGAA850 FXN promoter luciferase reporter, 24 h; percent of 10 µM SAHA response;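 active means activation above the average of all compounds screened plus 3 SD, cutoff fixed separately per campaign, cut at about 7.5% in these data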;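 further: 0% = DMSO wells and 100% = 10 µM SAHA wells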
MITF TRPM1 HTS: activators of MITF-driven TRPM1 promoter reporter, primary screen, cell-based, SK-MEL-5, luciferase, single point. SK-MEL-5 TRPM1-promoter luciferase, 24 h; % of positive control, neutral wells = 0. AID 588334, 2011. activation, % at 12.5 µM. 300,000 compounds, 0.75% hits;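 active means mean activation of at least 80% with every replicate also reaching 80%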;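 further: 0% = neutral control wells and 100% = parthenolide positive control wells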
Wnt bcat act: Wnt/beta-catenin pathway activators, primary screen, cell-based, plate reader, single point. Wnt/beta-catenin reporter cell assay, activator. activation, % at 9.35 µM. 300,000 compounds, 1.2% hits; in the data active means activation above about 30%, passing the limit was not always enough;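 further: 0% = neutral control wells and 100% = positive control wells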
esBAF Ring1 qPCR: Ring1 mRNA increase in mouse ESCs, confirmation, esBAF inhibitor project, cell-based, mouse ESC, RT-qPCR, cherry-pick; shares compounds with esBAF inh; mouse ESC E14, Ring1 mRNA RT-qPCR fold change; fold change at 33 µM; 550 tested, under 10 active; AID 743176, 2013;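 active means Ring1 gene expression raised more than 2-fold over untreated cells in both replicates at either tested dose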;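 further: Ring1 transcript normalised to actin housekeeping signal by TaqMan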
esBAF Fgf4 qPCR: Fgf4 mRNA decrease in mouse ESCs, confirmation, esBAF inhibitor project, cell-based, mouse ESC, RT-qPCR, cherry-pick | 550 compounds, 4% hits | shares compounds with esBAF inh | Fgf4 expression fold change at 33 µM | mouse ESC E14, Fgf4 mRNA qPCR fold change; stronger effect = lower value;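 active means Fgf4 expression under 0.8 fold of control in both repeat measurements at one or both tested doses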;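 further: Fgf4 transcript normalised to actin in duplex TaqMan qPCR; cells exposed to compound for 24 h before lysis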
Bmi1 derepress: esBAF inhibition via Bmi1 de-repression, confirmation, cell-based, RT-qPCR, mouse ESC, single point, cherry-pick. shares compounds with esBAF inh. mouse ESE14 ES cells, Bmi1 mRNA qPCR fold; stronger effect = higher value. fold change at 33 µM. 550 tested, under 10 active. AID 743180, 2013;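 active means Bmi1 expression fold change above 6 at either tested concentration, seen in replicate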
A549 tox SP: A549 cell cytotoxicity, cytotoxicity control, plate reader, single point, cherry-pick | shares compounds with esBAF inh | cell viability change % (negative = cytotoxic), % at 25 µM, hits read low | 550 tested, under 10 active; call rule not given here
HepG2 cytotox SP: HepG2 cell cytotoxicity, cytotoxicity control, plate reader, single point, cherry-pick | shares compounds with esBAF inh | stronger effect = lower value | activity change, negative = inhibition, % at 25 µM | 550 compounds, 4% hits; in the data active means activity change below about -50%
HEK293 cytotox SP: HEK293 cell cytotoxicity, cytotoxicity control, plate reader, single point, cherry-pick | shares compounds with esBAF inh | activity change, negative = inhibition, % at 25 µM, hits read low | 550 compounds, 3% hits; in the data active means activity change below about -38%, passing the limit was not always enough
Starred values were filed as active, the others as inactive; ? = inconclusive; . = not tested or not shown.

SMILES | esBAF inh | Statin myotox sup | GAA850 FXN act | MITF TRPM1 HTS | Wnt bcat act | esBAF Ring1 qPCR | esBAF Fgf4 qPCR | Bmi1 derepress | A549 tox SP | HepG2 cytotox SP | HEK293 cytotox SP
CC(C)NC(=O)Nc1ccc2c(c1)C(=O)N([C@H](C)CO)C[C@@H](C)[C@H](CN(C)S(=O)(=O)c1ccc(Cl)cc1)OCCCC[C@H](C)O2 | -3 | . | . | . | . | . | . | . | . | . | .
COc1ccc(C)c2sc(=NC(=O)c3cccc(N4C(=O)CCC4=O)c3)n(C)c12 | 76* | -1 | 5 | 55 | 0 | 1.5 | 0.98 | 1.6 | -9 | -19 | 2
C=CCNc1nc(-c2ccc(O)c(C(N)=O)c2)cs1 | 59* | 12 | -1 | 55 | -3 | 1.2 | 1 | 1.3 | -7 | -36 | -6
Nc1ccc(-c2cnc3ccccc3n2)cc1 | -64 | -2 | 4 | . | ? | . | . | . | . | . | .
CN(C)c1ccc(C(=O)c2ccccc2)cc1 | 58* | -1 | 4 | 73 | 24 | 1.1 | ? | 1.5 | -7 | 4 | 1
Cc1ccc(Nc2ncnc3sc(C)c(C)c23)cc1 | 59* | -9 | 1 | 41 | . | 1.2 | 0.92 | 1.4 | -2 | -12 | -3
COc1ccccc1C#Cc1ccc([C@@H]2[C@@H](CO)N3CCCCN(S(C)(=O)=O)C[C@H]23)cc1 | 2 | -6 | . | . | . | . | . | . | . | . | .
COc1cccc(NC(=O)N2CCN(c3cccc(C)c3C)CC2)c1 | 72* | 2 | 1 | . | 0 | 1.1 | 1 | 1.2 | -3 | 13 | -5
Cn1c(CCNC(=O)c2cccs2)nnc1SCC(=O)Nc1nc(-c2ccccc2)cs1 | 7 | -26 | 2 | 20 | -1 | . | . | . | . | . | .
CN(Cc1nccn1C)C(=O)c1ccc2nc(Cc3ccccc3F)oc2c1 | 65* | 2 | 4 | 63 | 15 | 0.78 | 0.85 | 1.5 | -16 | -47 | -26
Cc1ccc(S(=O)(=O)N(C)C[C@H]2OCCCC[C@@H](C)Oc3ccc(NC(=O)Nc4ccccc4)cc3C(=O)N([C@@H](C)CO)C[C@H]2C)cc1 | 0 | . | . | . | . | . | . | . | . | . | .
COc1ccc(NC(=O)c2ccc(=O)oc2)cc1 | 0 | 2 | 1 | -7 | 3 | . | . | . | . | . | .
c1ccc(CCNc2nc3ccccc3s2)cc1 | 55* | -8 | 6 | . | . | 1.2 | 1 | 1.8 | -9 | -1 | -23
O=C(NC1CCCC1)C(c1ccncc1)N(C(=O)c1ccco1)c1ccc(Cl)cc1 (stereo not given) | 5 | 37 | 2 | -8 | -1 | . | . | . | . | . | .
COc1ccc(-c2noc(CCCC(=O)N3CCN(c4cc(C)ccc4C)CC3)n2)cc1 | 62* | 3 | 1 | 66 | 1 | 1.2 | 1 | 1.6 | -3 | 2 | -13
Cc1ccc(NC(=O)c2ccnc(C(C)(C)C)c2)cc1 | 71* | -4 | 2 | . | 18 | 1.2 | 0.93 | 1.6 | 1 | -47 | -13
CN1C(=O)c2cc(NS(=O)(=O)c3ccc(F)cc3)ccc2OC[C@@H]2O[C@@H](CC(=O)NCC(F)(F)F)CC[C@@H]21 | 3 | -29 | . | . | . | . | . | . | . | . | .
C[C@@H]1CCCCO[C@H](CN(C)CC2CCCCC2)[C@H](C)CN([C@H](C)CO)C(=O)c2cc(NC(=O)C3CCCCC3)ccc2O1 | 0 | . | . | . | . | . | . | . | . | . | .
Cc1sc2c(c1C)CN(C(C)(C)C)CN2C(=O)c1ccccc1 | 66* | 12 | 7 | 1 | . | 1.2 | 0.92 | 1.4 | 8 | 0 | 0
